The values below come from PubChem BioAssay AID504652 (National Center for Advancing Translational Sciences (NCATS), 2011).

Values joined by “and” are separate entries in the source; they are usually repeats but may differ in a detail not shown here. Equal entries are not always repeated. About 11,000 (3.1%) of roughly 360,000 compounds were called active. No stated cut-off is given here; in the data, active means activity change below about -30%; inactive means the rest. Only a selection was taken, and actives are over-represented in it overall. Where a structure was tested more than once in an assay, its records may differ in their call.
On the % scale 0 is the no-effect control and ±100 the full control effect.

D(1A) dopamine receptor (Homo sapiens), sequence (P21728 whole entry, looked up): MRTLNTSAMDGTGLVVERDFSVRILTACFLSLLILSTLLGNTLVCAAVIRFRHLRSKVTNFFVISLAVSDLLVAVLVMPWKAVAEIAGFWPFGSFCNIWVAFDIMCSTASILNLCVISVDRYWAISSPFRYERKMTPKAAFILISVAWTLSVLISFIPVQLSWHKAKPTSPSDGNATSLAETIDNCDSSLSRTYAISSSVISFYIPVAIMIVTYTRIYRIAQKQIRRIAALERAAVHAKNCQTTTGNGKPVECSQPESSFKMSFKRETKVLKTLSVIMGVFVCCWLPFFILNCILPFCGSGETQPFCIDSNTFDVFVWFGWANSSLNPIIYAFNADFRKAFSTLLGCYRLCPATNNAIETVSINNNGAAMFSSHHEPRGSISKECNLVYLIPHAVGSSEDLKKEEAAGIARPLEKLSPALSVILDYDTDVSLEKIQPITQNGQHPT

The assay concerns the target D(1A) dopamine receptor (Homo sapiens) (UniProt P21728). The experiment in a line: Antagonist of Human D 1 Dopamine Receptor: qHTS. The conditions noted are these: HEK293 TREx D1 cells, calcium flux, dopamine EC80; at 10 µM; stronger effect = lower value. An outline of the steps:
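HEK293 T-REx cells expressing inducible, force-coupled D1 receptor; no-wash Ca dye, 30–90 min RT. Cmpd → 180 s read at 1 Hz → EC80 DA → 180 s read.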
A general note: In qHTS, concentration-response curves come from the screen itself.
For the molecule `CSc1ccc(CCNC(=O)C2CCN(c3nnc(-n4cccc4)s3)CC2)cc1`, the activity change, negative = inhibition is 11.1% (inactive).

For `CC(NC(=O)Nc1ccccc1)c1ccccc1` (stereo unspecified), the activity change, negative = inhibition was 5.33% (inactive).

Turning to `O=C1N(Cc2ccccc2)c2ccc(Cl)cc2C1(O)c1c[nH]c2ccccc12` (stereo unspecified), the activity change, negative = inhibition is -8.31% (inactive).

`N#Cc1c(NC(=O)CCCl)sc2c1CCCCC2`: the activity change, negative = inhibition is -30.1% (active).

As for `Brc1cccc(-c2nnc3n2CCC3)c1`, the activity change, negative = inhibition was 4.2% (inactive).

On to `COC(=O)c1ccccc1NC(=O)c1ccc(C#N)cc1`, for which the activity change, negative = inhibition is 6.29% (inactive).

For the molecule `CCCS(=O)(=O)c1c(Nc2ccccc2C)sc(C(=O)c2ccccc2)c1N`, the activity change, negative = inhibition is 0.973% (inactive).

With `COc1cccc(CNC(=O)CCc2nc(-c3ccc(C)cc3)no2)c1`, the activity change, negative = inhibition is -1.26% (inactive).

Take `O=C(c1ccc2c(c1)N(Cc1ccccc1)C(=O)c1ccccc1S2(=O)=O)N1CCCC1`: the activity change, negative = inhibition is 1.23% (inactive).

Regarding `COc1ccc(CSc2nnnn2-c2ccc(O)cc2)cc1F`, the activity change, negative = inhibition is -36.7% (active).

As for `Cn1c(=O)cc(OCC(=O)N2CCN(c3ccccc3)CC2)c2ccccc21`, the activity change, negative = inhibition was -4.64% (inactive).

Consider `CCc1ccc(NC(=O)CCS(=O)(=O)c2cc3c(cc2Cl)NC(=O)CO3)cc1`, for which the activity change, negative = inhibition is -16.7% (inactive).

Take `Cc1ccc2[nH]c3c(c2c1)CN(C(=O)CN1CCN(c2ccccc2)CC1)CC3`: the activity change, negative = inhibition is -26.5% (inactive).

In the case of `CC(=O)Nc1cccc(NC(=O)CSc2cn(CC(=O)N3CCCC3)c3ccccc23)c1`, the activity change, negative = inhibition was 12.2% (inactive).

For the molecule `CC(C)Cc1nnc(NC(=O)CCC(=O)Nc2ccc3cn[nH]c3c2)s1`, the activity change, negative = inhibition was -55.6% (active).

Regarding `Cc1ccc(-c2nn3c(=O)cc(CN4CCN(C(=O)Nc5cccc(C(F)(F)F)c5)CC4)nc3s2)cc1`, the activity change, negative = inhibition is 4.59% (inactive).

Consider `Clc1cccc(Cl)c1OCCOCCNCc1ccccc1`, for which the activity change, negative = inhibition is -39.7% (active).

In the case of `CCCCS(=O)(=O)c1oc(-c2cccs2)nc1S(=O)(=O)c1ccccc1`, the activity change, negative = inhibition is 11.6% (inactive).

Regarding `COc1ccc(NC(=O)CCNS(=O)(=O)c2ccc3c(c2)CCCC(=O)N3)cc1Cl`, the activity change, negative = inhibition was 1.62% (inactive).

In the case of `CC(=O)Nc1c(C)nn(-c2ccccc2)c1N1CCC(C(=O)Nc2cc(Cl)ccc2C)CC1`, the activity change, negative = inhibition was -18.9% (inactive).

On to `COC(=O)CC1=NN(c2ccccc2)C(=O)C1`, for which the activity change, negative = inhibition is -33.1% (active).

In the case of `COc1ccc(CNC(=O)c2cc3c(-c4ccccc4F)nn(C)c3s2)c(OC)c1`, the activity change, negative = inhibition is 8.78% (inactive).

As for `O=C(O)CC/C(=C\c1cc2c(cc1Br)OCO2)c1nc2ccccc2s1`, the activity change, negative = inhibition was -6.84% (inactive).

On to `COc1ccc2c(Sc3ccc(C)cc3)c(C(=O)NC(C)c3ccccc3)[nH]c2c1` (stereo unspecified), for which the activity change, negative = inhibition was -2.66% (inactive).

Take `Cn1c(=O)c(C(=O)O)nn(-c2ccccc2)c1=O`: the activity change, negative = inhibition was -4.78% (inactive).

Regarding `Clc1ccc(-c2cc(COc3ccccc3)no2)cc1Cl`, the activity change, negative = inhibition was 1.76% (inactive).

As to `Cc1nc(C)c(-c2csc(NCCc3ccccc3)n2)s1`, the activity change, negative = inhibition is -71% (active).

For the molecule `CCc1ccc(NC(=O)c2cc(S(=O)(=O)NC3CCCCCC3)ccc2F)cc1`, the activity change, negative = inhibition was 1.8% (inactive).

For `Cc1ccc(S(=O)(=O)c2nnn3c2nc(N2CCN(c4ccccn4)CC2)c2ccccc23)cc1`, the activity change, negative = inhibition is -20.2% (inactive).

Turning to `COc1cc2c(=O)c(S(=O)(=O)c3ccc(C(C)C)cc3)cn(Cc3ccccc3C)c2cc1OC`, the activity change, negative = inhibition was 22.6% (inactive).

With `c1ccc2cc(OCCN3CCCC3)ccc2c1`, the activity change, negative = inhibition was 12.7% (inactive).

For `Cc1ccc2nc(SCC(=O)NC3CCCC3)[nH]c2c1`, the activity change, negative = inhibition is 1.64% (inactive).

Take `CCn1c2ccccc2c2nnc(N3CCN(c4cc(C)ccc4C)CC3)nc21`: the activity change, negative = inhibition was -7.14% (inactive).

With `CCOC(=O)N1CCN(CC(=O)n2c(C)c(C)c3ccccc32)CC1`, the activity change, negative = inhibition was 6.89% (inactive).

Regarding `CC(=O)N1C(=O)/C(=C2\SC(=S)N(NC(=O)c3ccc(O)cc3)C2=O)c2ccccc21`, the activity change, negative = inhibition was 2.62% (inactive).

Consider `Cc1ccc(S(=O)(=O)NC(N)=NCCC[C@@H](NC(=O)CNC(=O)c2ccccc2)C(=O)Nc2cc(C(F)(F)F)ccc2Cl)cc1`, for which the activity change, negative = inhibition was 4.94% (inactive).

Take `O=C(Nc1nncs1)c1cccc(S(=O)(=O)N2CCCCC2)c1`: the activity change, negative = inhibition is 5.14% (inactive).

Take `N#Cc1c(C(F)(F)F)cc(-c2ccccc2)nc1SCC(=O)N1CCOCC1`: the activity change, negative = inhibition is 7.61% (inactive).

For `CC1=C(C(=O)OCC(C)C)C(c2ccc(OCc3ccccc3)cc2)N2C(=O)CCSC2=N1` (stereo unspecified), the activity change, negative = inhibition is 4.42% (inactive).

Regarding `O=C(CSc1nnc(-c2cccnc2)n1Cc1ccco1)c1ccc(Cl)c(Cl)c1`, the activity change, negative = inhibition is 18.2% (inactive).

Regarding `CCc1nn(CCCN2CCN(c3cccc(Cl)c3)CC2)c(=O)n1CCOc1ccccc1`, the activity change, negative = inhibition is -25.8% (inactive) and -41.5% (active).

As for `CCc1ccc2nc(N(CCCN(C)C)C(=O)c3ccc4c(c3)OCCO4)sc2c1`, the activity change, negative = inhibition is -34.9% (active).

With `CN(C(=O)CSc1nc2ccc(NC(=O)COc3ccccc3)cc2s1)c1ccccc1`, the activity change, negative = inhibition was -11.3% (inactive).

Turning to `O=C(OCc1cc(=O)n2ccsc2n1)C1(c2ccc(Cl)cc2)CC1`, the activity change, negative = inhibition is 5.81% (inactive).

Take `O=C(/C=C/c1cn(CC(O)CN2CCc3ccccc32)c2ccccc12)c1ccc(Br)cc1` (stereo unspecified): the activity change, negative = inhibition is -3.99% (inactive).

`Nc1nc(COC(=O)CCC(=O)c2ccc(Cl)cc2)nc(Nc2ccccc2)n1`: the activity change, negative = inhibition is -34.3% (active).

In the case of `Cc1ccc(C(=O)Cn2cccn2)cc1`, the activity change, negative = inhibition was -6.01% (inactive).

Turning to `COc1ccccc1NC(=O)c1oc2ccccc2c1NC(=O)C(C)C`, the activity change, negative = inhibition was -5.69% (inactive).

With `O=C1CSC2(C(=O)N(Cc3ccccc3)c3ccccc32)N1c1cccc(F)c1` (stereo unspecified), the activity change, negative = inhibition was -4.64% (inactive).

For the molecule `O=C(COc1ccccc1)Nc1ccc(N2CCN(C(=O)c3cccs3)CC2)cc1`, the activity change, negative = inhibition is -10.9% (inactive).

Regarding `CCOC(=O)c1ccc(NC(=O)C2CC(=O)N(c3ccc4c(c3)OCCO4)C2)cc1` (stereo unspecified), the activity change, negative = inhibition was 6.91% (inactive).

For `O=C(Cn1c(-c2cccs2)cc2ccccc21)NCCc1ccc(Cl)cc1`, the activity change, negative = inhibition was -2.26% (inactive).

With `O=C(CSc1ncn[nH]1)Nc1nsc(-c2ccccc2)n1`, the activity change, negative = inhibition is 1.31% (inactive).

On to `Cn1c(=O)c(=O)n(C)c2cc(S(=O)(=O)NCCN3CCN(c4ccccc4F)CC3)ccc21`, for which the activity change, negative = inhibition is -46.1% (active).

Take `O=C(NCc1ccncc1)c1ccc(NS(=O)(=O)c2cccc([N+](=O)[O-])c2)cc1`: the activity change, negative = inhibition was -49% (active).

`COc1cccc(N2CCN(C(=O)C3CCCN(S(=O)(=O)c4cnc[nH]4)C3)CC2)c1` (stereo unspecified): the activity change, negative = inhibition is -10% (inactive).

For `COc1cccc(N2CCN(C(=O)CCCCCn3c(=O)[nH]c4ccccc4c3=O)CC2)c1`, the activity change, negative = inhibition is -11.8% (inactive).

For `CCc1ccccc1OCCSc1nc(-c2cccs2)nc2cc(=O)[nH]n12`, the activity change, negative = inhibition is -43.9% (active).

Consider `C=Cc1ccc(Cn2c(C(=O)OC)cc3sc(C)cc32)cc1`, for which the activity change, negative = inhibition was 21.5% (inactive).

Turning to `COc1cc(CN(CC2CCCO2)C(=O)c2ccccc2F)cc(OC)c1OC` (stereo unspecified), the activity change, negative = inhibition is -5.27% (inactive).

With `O=C(/C=C/c1cccc([N+](=O)[O-])c1)NCCSCc1ccco1`, the activity change, negative = inhibition was -26.7% (inactive).

For the molecule `CC(C)OCCCNc1ncnc2c1[nH]c1ccc(F)cc12`, the activity change, negative = inhibition is -48.9% (active).

Take `Cc1ccsc1/C=N/n1c(=S)[nH]nc(C)c1=O`: the activity change, negative = inhibition was 0.744% (inactive).

For `O=C(NCc1ccc(F)cc1)c1ccc(Cn2c(SCc3ccc(F)cc3)nc3cccnc32)cc1`, the activity change, negative = inhibition is -10.7% (inactive).

In the case of `Cc1ccc(CN2CCC(n3nccc3NC(=O)CCCc3ccccc3)CC2)o1`, the activity change, negative = inhibition is 3.11% (inactive).

For `Cc1cc(C(=O)Nc2cccc(C(F)(F)F)c2)c2c(C)nn(-c3cccc(F)c3)c2n1`, the activity change, negative = inhibition was -34.4% (active).

For `COc1cccc(NC(=O)CN(C)C(C)C(=O)Nc2ccc(C#N)cc2)c1` (stereo unspecified), the activity change, negative = inhibition was -40.7% (active).

`COCCCn1c(Cc2csc(Nc3cccc(Cl)c3)n2)nnc1SCC(=O)OC1CCCCC1`: the activity change, negative = inhibition was 12.9% (inactive).

In the case of `COc1ccc(C(=O)NC2CC2)cc1OC1CCN(C/C=C/c2ccccc2)CC1`, the activity change, negative = inhibition was -56.2% (active).

Take `Cn1cccc1C(=O)NNC(=O)COc1ccc(Br)cc1`: the activity change, negative = inhibition is 16.4% (inactive).

For the molecule `O=[N+]([O-])c1ccc2[nH]c3c(c2c1)CCCC3O` (stereo unspecified), the activity change, negative = inhibition is -30.8% (active).

Turning to `O=C(COC(=O)c1ccco1)NCc1ccc(Cl)cc1`, the activity change, negative = inhibition is -43.8% (active).

Consider `Cc1ccc2c(=O)cc(C(=O)Nc3sc4c(c3C(=O)NCc3cccnc3)CCCC4)oc2c1`, for which the activity change, negative = inhibition was -10.7% (inactive).

As to `CCOc1ccc(NC(=O)c2c(NC(=O)Cc3ccccc3)sc3c2CCCCC3)cc1`, the activity change, negative = inhibition is 0.456% (inactive).

Take `CCS(=O)(=O)c1nc(S(=O)(=O)c2ccc(C)cc2)c(NCc2ccc(Cl)cc2)s1`: the activity change, negative = inhibition was -4.62% (inactive).

`O=C(Nc1cccc(-c2cccc(Cl)c2)c1)C1CCN(C2CCC2)CC1`: the activity change, negative = inhibition was -10% (inactive).

Turning to `Cc1ccc(NC(=O)c2ccc(S(=O)(=O)NCC3CCCO3)cc2)cc1C` (stereo unspecified), the activity change, negative = inhibition was -12% (inactive).

`O=C(Nc1nnc(COc2ccccc2)s1)Nc1ccccc1F`: the activity change, negative = inhibition was -5.26% (inactive).

As for `COc1ccc(-c2ccc(=O)n(CC(=O)Nc3ccc(Br)cc3F)n2)cc1`, the activity change, negative = inhibition is 27.5% (inactive).

On to `CN(C)c1ccc(-n2cccc2/C=C2/SC(=Nc3ccc(F)cc3)NC2=O)cc1`, for which the activity change, negative = inhibition is -42.9% (active).

For `Cc1ccc(NC(=O)Nc2ccc3oc(C)nc3c2)cc1`, the activity change, negative = inhibition was -1.61% (inactive).

On to `CCN(CC)C(=O)CCC(=O)Nc1ccc(C(=O)OC)cc1`, for which the activity change, negative = inhibition is -2.84% (inactive).

For `O=C(CO/N=C/c1ccc(OC(F)F)cc1)NCc1ccc(F)cc1`, the activity change, negative = inhibition was -6.98% (inactive).

With `CCC(=O)N1c2ccccc2CC1C(=O)N1CCN(c2ccccc2)CC1` (stereo unspecified), the activity change, negative = inhibition was -1.25% (inactive).

As for `O=C(CSCc1cnn(-c2ccccc2)c1-n1cccc1)NCc1ccccc1Br`, the activity change, negative = inhibition was 7.2% (inactive).

In the case of `Cc1ccc(NC(=O)CSc2nc3c(c(=O)[nH]2)CN(Cc2ccc4c(c2)OCO4)CC3)cc1C`, the activity change, negative = inhibition is 11.3% (inactive).
